Results: the supplement of paper PMC10849652
Of roughly 7,900 targets only a part is listed; those with a hit were picked by preference. About 0.6% of all pairs of compound and target were hits. A number with no mark means an inactive call.

Assays:
Assay in all cases: log2 fold change, soluble protein after heating vs DMSO (PISA); higher = thermal stabilisation; K562 cells, 10 uM, 30 min; active = over 0.2 and 3.5 SD of the protein, either way, in both replicates (recomputed)
[1] = compound: CC[C@@H]1C(=O)N(C)c2cnc(Nc3ccc(C(=O)NC4CCN(C)CC4)cc3OC)nc2N1C1CCCC1
In short: (§1)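 K562 cells at 2×10^6 cells/mL were exposed to 10 μM compound for 30 min, then aliquots were heated for 3 min across 48°C-58°C, pooled, and extracted in PBS containing 0.5% NP-40 at 4°C. The supernatant after 21,000xg for 90 min was taken as soluble protein and measured by TMTpro 16plex LC-MS/MS with channel sums equalised. Thermal stability is reported relative to control samples, with values from duplicates. Fold changes are given on a log2 scale.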

volasertib = compound: CC[C@@H]1C(=O)N(C)c2cnc(Nc3ccc(C(=O)N[C@H]4CC[C@H](N5CCN(CC6CC6)CC5)CC4)cc3OC)nc2N1C(C)C [volasertib]
In short: as §1

[2] = compound: CC[C@H](C)N1C=C(C2=C(C=C(C=C21)C3=CN=C(C=C3)N4CCNCC4)C(=O)NCC5=C(C=C(NC5=O)C)C)C
In short: as §1

epoxomicin = compound: CC[C@H](C)[C@@H](C(=O)N[C@@H]([C@@H](C)O)C(=O)N[C@@H](CC(C)C)C(=O)[C@]1(CO1)C)NC(=O)[C@H]([C@@H](C)CC)N(C)C(=O)C [epoxomicin]
In short: as §1

[3] = compound: CCn1c(C(=O)N(C2CC2)C2CC2)cc2c3c(ncn3C)c(Nc3cc(C)n(C)n3)nc21
In short: as §1

[4] = compound: CCn1cc(-c2ccnc3[nH]c(-c4cccc(CN(C)C)c4)cc23)c(-c2ccc(NC(=O)N(C)C)cc2)n1
In short: as §1

[5] = compound: CN(C)CC(=O)Nc1ccc2[nH]c(=O)c3ccccc3c2c1
In short: as §1

rosiglitazone = compound: CN(CCOC1=CC=C(C=C1)C[C@H]2C(=O)NC(=O)S2)C3=CC=CC=N3 (racemic) [rosiglitazone]
In short: as §1

[6] = compound: CN1C2=C(C3=C1C(=O)N(N=C3)CC4=CC(=CC=C4)N)SC(=C2)S(=O)C
In short: as §1

[7] = compound: CN1CCC(CNc2ccc3ncc(-c4cccc(OC(F)(F)F)c4)n3n2)CC1
In short: as §1

saracatinib = compound: CN1CCN(CCOc2cc(OC3CCOCC3)c3c(Nc4c(Cl)ccc5c4OCO5)ncnc3c2)CC1 [saracatinib]
In short: as §1

sotrastaurin = compound: CN1CCN(c2nc(C3=C(c4c[nH]c5ccccc45)C(=O)NC3=O)c3ccccc3n2)CC1 [sotrastaurin]
In short: as §1

alvocidib = compound: CN1CC[C@H](c2c(O)cc(O)c3c(=O)cc(-c4ccccc4Cl)oc23)[C@H](O)C1 [alvocidib]
In short: as §1

Tubastatin A = compound: CN1CCc2c(c3ccccc3n2Cc2ccc(C(=O)NO)cc2)C1 [Tubastatin A]
In short: as §1

[8] = compound: CNC(=O)C1=CC=CC=C1NC2=NC(=NC=C2Cl)NC3=C(C=C(C=C3)N4CCOCC4)OC
In short: as §1

defactinib = compound: CNC(=O)c1ccc(Nc2ncc(C(F)(F)F)c(NCc3nccnc3N(C)S(C)(=O)=O)n2)cc1 [defactinib]
In short: as §1

rucaparib = compound: CNCc1ccc(-c2[nH]c3cc(F)cc4c3c2CCNC4=O)cc1 [rucaparib]
In short: as §1

[9] = compound: CNc1nc(-c2ccc3c(N)n[nH]c3c2)cc(N2C[C@@H](C(=O)NC3CCCCC3)CC[C@H]2C)n1
In short: as §1

encorafenib = compound: COC(=O)N[C@@H](C)CNc1nccc(-c2cn(C(C)C)nc2-c2cc(Cl)cc(NS(C)(=O)=O)c2F)n1 [encorafenib]
In short: as §1

[10] = compound: COC(=O)[C@H](CCSC)NC(=O)C1=C(C=C(C=C1)NC[C@H](CS)N)C2=CC=CC=C2
In short: as §1

Sequence of UniProt Q9NZN4 (Q9NZN4 whole entry, looked up): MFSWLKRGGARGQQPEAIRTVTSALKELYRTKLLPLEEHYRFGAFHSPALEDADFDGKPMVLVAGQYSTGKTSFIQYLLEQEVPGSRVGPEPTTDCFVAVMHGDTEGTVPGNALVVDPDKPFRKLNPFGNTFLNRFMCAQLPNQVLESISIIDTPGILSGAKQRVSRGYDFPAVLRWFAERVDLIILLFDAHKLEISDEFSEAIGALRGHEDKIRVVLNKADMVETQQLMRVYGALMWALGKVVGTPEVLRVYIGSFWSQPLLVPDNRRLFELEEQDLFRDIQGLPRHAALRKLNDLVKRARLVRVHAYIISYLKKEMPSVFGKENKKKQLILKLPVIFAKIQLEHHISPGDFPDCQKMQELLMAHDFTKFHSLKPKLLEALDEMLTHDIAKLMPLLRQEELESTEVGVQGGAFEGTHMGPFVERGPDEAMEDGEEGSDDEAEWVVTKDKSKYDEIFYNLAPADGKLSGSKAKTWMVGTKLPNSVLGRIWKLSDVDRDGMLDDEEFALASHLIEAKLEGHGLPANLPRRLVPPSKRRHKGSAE
Sequence of UniProt O94905 (O94905 whole entry, looked up): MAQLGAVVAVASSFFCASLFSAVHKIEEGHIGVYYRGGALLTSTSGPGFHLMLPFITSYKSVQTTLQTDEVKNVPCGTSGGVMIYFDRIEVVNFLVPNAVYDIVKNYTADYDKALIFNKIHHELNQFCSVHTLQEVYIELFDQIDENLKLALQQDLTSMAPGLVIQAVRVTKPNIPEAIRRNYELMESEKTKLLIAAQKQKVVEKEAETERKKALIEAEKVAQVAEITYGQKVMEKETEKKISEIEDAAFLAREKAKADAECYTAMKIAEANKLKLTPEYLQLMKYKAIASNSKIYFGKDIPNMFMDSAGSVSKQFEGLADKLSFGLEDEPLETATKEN
Sequence of UniProt P60842 (P60842 whole entry, looked up): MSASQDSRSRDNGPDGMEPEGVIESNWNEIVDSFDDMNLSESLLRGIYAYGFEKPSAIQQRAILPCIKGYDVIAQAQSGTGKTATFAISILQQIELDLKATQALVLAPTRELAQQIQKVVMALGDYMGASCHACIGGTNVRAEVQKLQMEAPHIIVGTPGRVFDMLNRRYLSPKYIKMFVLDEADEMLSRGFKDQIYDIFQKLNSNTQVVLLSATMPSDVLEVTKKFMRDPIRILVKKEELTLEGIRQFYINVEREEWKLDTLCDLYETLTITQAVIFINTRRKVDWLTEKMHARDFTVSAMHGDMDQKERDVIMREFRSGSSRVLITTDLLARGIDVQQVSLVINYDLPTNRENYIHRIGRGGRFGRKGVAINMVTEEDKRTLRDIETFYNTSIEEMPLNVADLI
Sequence of UniProt O75071 (O75071 whole entry, looked up): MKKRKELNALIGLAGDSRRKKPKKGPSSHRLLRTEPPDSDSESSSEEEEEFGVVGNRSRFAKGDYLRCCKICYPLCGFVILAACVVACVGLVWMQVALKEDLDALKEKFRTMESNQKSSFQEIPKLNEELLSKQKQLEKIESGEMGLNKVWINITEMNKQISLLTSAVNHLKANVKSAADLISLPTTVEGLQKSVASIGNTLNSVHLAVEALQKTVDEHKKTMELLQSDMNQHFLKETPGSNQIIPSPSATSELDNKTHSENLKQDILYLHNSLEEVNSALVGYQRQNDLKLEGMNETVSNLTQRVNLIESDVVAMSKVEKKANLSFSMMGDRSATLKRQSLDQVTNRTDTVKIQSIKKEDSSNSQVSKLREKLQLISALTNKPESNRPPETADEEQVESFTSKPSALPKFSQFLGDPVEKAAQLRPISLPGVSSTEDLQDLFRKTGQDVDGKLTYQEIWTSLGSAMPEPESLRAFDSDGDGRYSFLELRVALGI
Sequence of UniProt Q6V1X1 (Q6V1X1 whole entry, looked up): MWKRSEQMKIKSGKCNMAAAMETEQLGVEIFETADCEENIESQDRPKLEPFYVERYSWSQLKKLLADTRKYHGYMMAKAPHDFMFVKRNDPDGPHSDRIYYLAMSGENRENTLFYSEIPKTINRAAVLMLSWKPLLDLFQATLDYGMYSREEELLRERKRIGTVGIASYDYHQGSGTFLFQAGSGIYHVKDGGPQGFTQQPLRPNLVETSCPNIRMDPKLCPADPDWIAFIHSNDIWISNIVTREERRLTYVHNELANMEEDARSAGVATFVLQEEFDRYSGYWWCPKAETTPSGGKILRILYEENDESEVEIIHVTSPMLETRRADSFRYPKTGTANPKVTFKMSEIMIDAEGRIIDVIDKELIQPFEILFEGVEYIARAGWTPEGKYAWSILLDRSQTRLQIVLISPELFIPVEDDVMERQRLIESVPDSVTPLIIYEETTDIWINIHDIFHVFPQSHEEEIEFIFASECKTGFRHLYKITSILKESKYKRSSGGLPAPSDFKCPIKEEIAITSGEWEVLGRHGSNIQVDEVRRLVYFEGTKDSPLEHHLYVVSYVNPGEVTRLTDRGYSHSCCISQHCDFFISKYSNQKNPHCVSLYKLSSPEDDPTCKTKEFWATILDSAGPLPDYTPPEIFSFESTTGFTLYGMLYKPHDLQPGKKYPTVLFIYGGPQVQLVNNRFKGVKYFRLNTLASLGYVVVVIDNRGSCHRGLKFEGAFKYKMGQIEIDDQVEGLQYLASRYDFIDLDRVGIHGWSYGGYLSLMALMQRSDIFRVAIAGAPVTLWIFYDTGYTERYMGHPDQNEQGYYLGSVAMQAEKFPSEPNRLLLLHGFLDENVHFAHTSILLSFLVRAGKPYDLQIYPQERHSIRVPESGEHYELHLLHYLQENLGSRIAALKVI
Sequence of UniProt Q5NDL2 (Q5NDL2 whole entry, looked up): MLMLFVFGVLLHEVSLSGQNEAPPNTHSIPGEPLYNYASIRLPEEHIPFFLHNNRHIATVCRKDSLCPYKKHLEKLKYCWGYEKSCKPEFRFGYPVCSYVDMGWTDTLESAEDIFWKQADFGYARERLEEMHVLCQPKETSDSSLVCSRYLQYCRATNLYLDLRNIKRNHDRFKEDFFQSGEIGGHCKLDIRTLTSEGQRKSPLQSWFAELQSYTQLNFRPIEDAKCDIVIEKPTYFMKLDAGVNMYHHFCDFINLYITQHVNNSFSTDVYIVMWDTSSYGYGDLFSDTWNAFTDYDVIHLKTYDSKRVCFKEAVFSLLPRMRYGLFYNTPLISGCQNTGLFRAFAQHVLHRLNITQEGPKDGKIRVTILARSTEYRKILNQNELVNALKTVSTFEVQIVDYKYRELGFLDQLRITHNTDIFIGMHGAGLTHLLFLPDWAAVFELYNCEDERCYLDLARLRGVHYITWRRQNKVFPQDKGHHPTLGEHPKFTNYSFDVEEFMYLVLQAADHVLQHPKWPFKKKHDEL
Sequence of UniProt Q6P2E9 (Q6P2E9 whole entry, looked up): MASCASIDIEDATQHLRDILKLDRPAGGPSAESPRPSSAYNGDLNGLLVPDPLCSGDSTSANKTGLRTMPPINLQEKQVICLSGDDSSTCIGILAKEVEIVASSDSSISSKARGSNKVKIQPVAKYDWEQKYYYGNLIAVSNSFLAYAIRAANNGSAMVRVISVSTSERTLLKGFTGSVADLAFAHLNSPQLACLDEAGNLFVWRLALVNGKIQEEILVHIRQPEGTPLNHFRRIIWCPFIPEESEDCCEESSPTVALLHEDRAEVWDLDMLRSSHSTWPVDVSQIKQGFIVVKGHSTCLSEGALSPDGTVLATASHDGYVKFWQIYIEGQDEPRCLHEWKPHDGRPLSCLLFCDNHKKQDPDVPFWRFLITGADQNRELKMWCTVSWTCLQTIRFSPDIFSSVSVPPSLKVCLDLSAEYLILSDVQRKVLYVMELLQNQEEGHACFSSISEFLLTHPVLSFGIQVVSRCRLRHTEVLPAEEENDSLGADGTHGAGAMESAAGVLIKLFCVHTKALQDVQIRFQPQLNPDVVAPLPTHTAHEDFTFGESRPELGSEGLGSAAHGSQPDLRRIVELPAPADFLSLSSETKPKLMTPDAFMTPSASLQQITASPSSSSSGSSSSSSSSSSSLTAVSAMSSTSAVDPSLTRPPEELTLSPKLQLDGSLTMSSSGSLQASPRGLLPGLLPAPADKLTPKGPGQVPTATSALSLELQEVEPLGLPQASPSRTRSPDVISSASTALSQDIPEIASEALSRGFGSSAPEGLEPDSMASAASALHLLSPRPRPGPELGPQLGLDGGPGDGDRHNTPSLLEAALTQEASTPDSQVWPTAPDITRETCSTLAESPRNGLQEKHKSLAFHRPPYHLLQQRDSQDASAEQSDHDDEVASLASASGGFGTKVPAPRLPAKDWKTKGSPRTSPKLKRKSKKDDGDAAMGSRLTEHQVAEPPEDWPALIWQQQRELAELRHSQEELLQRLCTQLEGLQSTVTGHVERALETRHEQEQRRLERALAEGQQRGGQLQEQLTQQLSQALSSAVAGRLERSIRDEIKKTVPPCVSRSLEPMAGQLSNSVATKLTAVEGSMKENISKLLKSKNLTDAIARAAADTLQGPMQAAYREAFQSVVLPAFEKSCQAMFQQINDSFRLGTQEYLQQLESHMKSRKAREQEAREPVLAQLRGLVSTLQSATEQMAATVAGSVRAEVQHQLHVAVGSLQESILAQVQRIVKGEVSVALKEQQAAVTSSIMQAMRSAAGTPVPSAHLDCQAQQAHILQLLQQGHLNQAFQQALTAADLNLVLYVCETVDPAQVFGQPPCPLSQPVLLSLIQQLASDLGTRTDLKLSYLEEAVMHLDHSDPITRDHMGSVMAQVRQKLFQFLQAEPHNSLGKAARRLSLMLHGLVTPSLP
Sequence of UniProt P23919 (P23919 whole entry, looked up): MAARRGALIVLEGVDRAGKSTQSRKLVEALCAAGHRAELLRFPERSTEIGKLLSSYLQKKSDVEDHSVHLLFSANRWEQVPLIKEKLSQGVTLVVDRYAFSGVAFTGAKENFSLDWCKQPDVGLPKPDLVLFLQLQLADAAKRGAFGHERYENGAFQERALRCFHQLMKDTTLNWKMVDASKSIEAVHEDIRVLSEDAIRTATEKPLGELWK

| Target | log2 fold change [1] | log2 fold change (volasertib) | log2 fold change [2] | log2 fold change (epoxomicin) | log2 fold change [3] | log2 fold change [4] | log2 fold change [5] | log2 fold change (rosiglitazone) | log2 fold change [6] | log2 fold change [7] | log2 fold change (saracatinib) | log2 fold change (sotrastaurin) | log2 fold change (alvocidib) | log2 fold change (Tubastatin A) | log2 fold change [8] | log2 fold change (defactinib) | log2 fold change (rucaparib) | log2 fold change [9] | log2 fold change (encorafenib) | log2 fold change [10] |
| --- | --- | --- | --- | --- | --- | --- | --- | --- | --- | --- | --- | --- | --- | --- | --- | --- | --- | --- | --- | --- |
| FAAP100 (UniProt Q0VG06) | -0.01 | 0.149 | -0.02 | 0.139 | -0.05 | -0.093 | 0.061 | 0.006 | -0.02 | 0.124 | 0.044 | -0.014 | -0.035 | 0.028 | -0.178 | -0.044 | 0.009 | -0.067 | -0.04 | -0.097 |
| EVC2 (UniProt Q86UK5) | -0.133 | -0.003 | 0.078 | 0.097 | -0.038 | -0.037 | -0.087 | 0.128 | 0.034 | -0.293 | -0.151 | 0.067 | 0.031 | -0.033 | -0.035 | -0.065 | 0.065 | 0.035 | 0.002 | 0.073 |
| DHX16 (UniProt O60231) | -0.032 | -0.158 | 0.032 | 0.051 | -0.05 | -0.054 | -0.025 | 0.031 | -0.033 | -0.012 | 0.024 | -0.037 | -0.045 | -0.001 | -0.042 | -0.035 | -0.027 | 0.028 | 0.019 | -0.013 |
| DTNBP1 (UniProt Q96EV8) | -0.017 | 0.009 | -0.002 | 0.048 | 0.026 | -0.086 | -0.009 | 0.016 | -0.028 | 0.01 | -0.072 | 0.026 | -0.041 | 0.023 | 0 | -0.054 | -0.015 | 0.005 | 0.014 | 0.054 |
| FAF2 (UniProt Q96CS3) | -0.095 | -0.322 (active) | 0.002 | -0.046 | 0.006 | 0.018 | 0.037 | 0.029 | 0.016 | -0.069 | -0.084 | -0.048 | -0.053 | -0.008 | 0.021 | -0.011 | 0.015 | 0.021 | 0.036 | 0 |
| DTYMK (UniProt P23919) | 0.044 | 0.171 | -0.03 | 0.039 | -0.053 | -0.245 (active) | 0.01 | 0.056 | -0.04 | -0.037 | -0.02 | 0.06 | 0 | -0.022 | -0.062 | 0.004 | -0.044 | 0.003 | 0.005 | 0.013 |
| EXOC8 (UniProt Q8IYI6) | -0.212 | -0.367 (active) | 0.045 | -0.004 | -0.088 | 0.003 | 0.073 | 0.05 | 0.009 | -0.295 (active) | -0.015 | -0.196 | -0.031 | -0.012 | 0.056 | -0.069 | 0.016 | 0.112 | 0.094 | -0.047 |
| EFCAB14 (UniProt O75071) | -0.033 | -0.089 | -0.078 | 0.068 | 0.045 | 0.06 | -0.018 | -0.009 | 0.028 | -0.178 | -0.164 | 0.083 | 0.016 | -0.029 | -0.03 | 0.093 | -0.059 | 0.031 | 0.044 | -0.086 |
| EOGT (UniProt Q5NDL2) | -0.004 | 0.013 | -0.037 | 0.05 | -0.007 | 0.001 | 0 | 0.022 | 0.021 | 0.062 | -0.012 | 0.052 | -0.02 | 0.025 | 0 | 0.031 | 0.014 | -0.158 | 0.042 | -0.032 |
| ERLIN1 (UniProt O75477) | -0.01 | -0.025 | 0.07 | 0.018 | 0.01 | 0.057 | 0.003 | 0.016 | 0.095 | 0.116 | 0 | -0.072 | 0.023 | 0.029 | -0.06 | 0.028 | 0.072 | -0.004 | 0.105 | -0.024 |
| EIF4A1 (UniProt P60842) | -0.106 | -0.273 (active) | 0.079 | 0.001 | 0.001 | -0.052 | 0.047 | 0.06 | -0.046 | -0.126 | -0.029 | -0.138 | -0.088 | 0.049 | -0.03 | -0.116 | 0 | 0.012 | 0.071 | -0.05 |
| ERLIN2 (UniProt O94905) | 0.06 | -0.057 | 0.054 | -0.034 | -0.031 | 0.01 | -0.051 | -0.01 | 0.096 | 0.008 | -0.044 | -0.097 | 0.034 | 0 | -0.137 | 0.026 | 0.033 | -0.005 | 0.092 | 0.004 |
| DNTTIP2 (UniProt Q5QJE6) | 0.047 | -0.002 | 0.031 | -0.144 | 0.015 | 0.09 | -0.028 | -0.088 | 0.226 | -0.028 | -0.038 | -0.104 | -0.007 | 0.145 | 0.011 | -0.131 | 0.171 | 0.03 | 0.067 | 0.121 |
| EDC4 (UniProt Q6P2E9) | -0.126 | -0.47 (active) | 0.042 | 0 | -0.009 | 0.039 | -0.006 | 0.014 | 0.07 | -0.084 | -0.023 | -0.109 | -0.167 | 0.016 | -0.163 | -0.148 | -0.012 | -0.099 | 0.113 | 0.005 |
| EHD2 (UniProt Q9NZN4) | -0.073 | -0.243 (active) | 0.027 | 0.023 | -0.029 | -0.085 | 0.007 | 0.039 | -0.045 | -0.002 | 0.016 | 0.017 | -0.017 | 0.048 | -0.031 | -0.12 | -0.019 | -0.053 | 0.046 | -0.061 |
| DPP8 (UniProt Q6V1X1) | 0.143 | 0.007 | -0.025 | -0.045 | 0.019 | 0.002 | -0.057 | 0.02 | -0.047 | -0.106 | -0.002 | 0.175 | 0.024 | 0.003 | -0.044 | 0.082 | -0.572 (active) | -0.021 | 0.026 | 0.058 |
